Inconclusive results are not listed. Active and inactive are the calls of the source. How the source made its calls: active means hit-call score of the fitted dose curve at least 0.9, where 1 is the maximum; inconclusive means response in the unintended direction; inactive means score below 0.9.
What was measured:
[1] = molecular target: Glucocorticoid receptor (Homo sapiens) (UniProt P04150); assay: ATG_GR_TRANS: Attagene TRANS-FACTORIAL HepG2 Assay for human Glucocorticoid Receptor (GR) (AID 2282978); settings: HepG2 Attagene TRANS GR reporter, mRNA transcription;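 further: activators score as hits since higher reporter transcript over DMSO is fitted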
Summary of the method: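 HepG2 cells transiently transfected with multiplexed reporter units in which chimeric NR-GAL4 proteins drive GAL4-UAS reporters; 24 h compound exposure. Reporter mRNA measured by RT-PCR, 6-FAM labelling, HpaI digestion and capillary electrophoresis; gain-of-signal fitted versus DMSO.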

[2] = molecular target: Bile acid receptor (Homo sapiens) (UniProt Q96RI1); assay: ATG_FXR_TRANS: Attagene TRANS-FACTORIAL HepG2 Assay for Farnesoid X Receptor (FXR) (AID 2282979); settings: HepG2 Attagene TRANS FXR-GAL4 reporter transcription;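 further: hits raise reporter mRNA above DMSO so AC50 marks FXR activation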
Summary of the method: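 HepG2 cells transiently transfected with reporter constructs in which a chimeric FXR-GAL4 protein drives a GAL4-UAS reporter; 24 h compound exposure. Reporter mRNA measured by RT-PCR, FAM labelling, HpaI digestion and capillary electrophoresis; gain-of-signal versus DMSO.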

[3] = molecular target: Oxysterols receptor LXR-alpha (Homo sapiens) (UniProt Q13133); assay: ATG_LXRa_TRANS: Attagene TRANS-FACTORIAL HepG2 Assay for human Liver X Receptor alpha (LXRa) (AID 2282980); settings: HepG2 Attagene TRANS reporter, LXRa transactivation
Summary of the method: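 HepG2 cells were transiently transfected with multiplexed reporter units driven by chimeric LXRa–GAL4 fusion proteins, then dosed for 24 h. Reporter mRNA was quantified by RT-PCR, fluorescent labelling and capillary electrophoresis; gain of signal fitted against DMSO baseline.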

[4] = molecular target: Oxysterols receptor LXR-beta (Homo sapiens) (UniProt P55055); assay: ATG_LXRb_TRANS: Attagene TRANS-FACTORIAL HepG2 Assay for human Liver X Receptor beta (LXRb) (AID 2282981); settings: HepG2 Attagene TRANS GAL4-LXRb reporter, mRNA
Summary of the method: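 Transient transfection HepG2 (multiplexed RTUs, GAL4-UAS); NR-Gal4 chimera; 24 h exposure; RNA → RT-PCR → 6-FAM primer extension → HpaI → CE; increase vs DMSO.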

[5] = molecular target: Hepatocyte nuclear factor 4-alpha (Homo sapiens) (UniProt P41235); assay: ATG_HNF4a_TRANS: Attagene TRANS-FACTORIAL HepG2 Assay for human Hepatocyte Nuclear Factor 4 alpha (HNF4a) (AID 2282982); settings: HepG2 HNF4a transactivation reporter, mRNA readout
Summary of the method: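 Readout is fluorescent reporter-transcript fragments resolved by capillary electrophoresis after RT-PCR from HepG2 cells dosed for 24 h. Cells carried transfected GAL4-UAS reporter constructs measuring exogenous NR-GAL4 chimera activity; DMSO served as baseline.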

[6] = ATG_M_06_TRANS: Attagene TRANS-FACTORIAL HepG2 Assay for M06 Transcription Factor (Internal Marker) (AID 2282983); settings: HepG2 Attagene TRANS M06 internal marker reporter;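 on AC50: potency for rise in reporter mRNA above DMSO baseline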
Summary of the method: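 HepG2 cells transiently transfected with multiplexed GAL4-UAS reporter transcription units; after 24 h compound exposure, reporter mRNA measured by RT-PCR, FAM-labelled primer extension, HpaI digestion and capillary electrophoresis. Gain-of-signal fitted versus DMSO baseline; background control readout.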

[7] = molecular target: Nuclear receptor subfamily 4 group A member 2 (Homo sapiens) (UniProt P43354); assay: ATG_NURR1_TRANS: Attagene TRANS-FACTORIAL HepG2 Assay for human Nuclear Receptor Related Protein 1 (NURR1) (AID 2282985); settings: HepG2 Attagene TRANS reporter, mRNA readout
Summary of the method: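 Transient transfection of HepG2, human liver cells, with multiple GAL4-UAS reporter transcription units. Cells dosed 24 h, RNA isolated, reverse-transcribed, PCR-amplified, FAM-labelled, HpaI-digested, sized by capillary electrophoresis. DMSO served as negative control.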

[8] = molecular target: Estrogen-related receptor gamma (Homo sapiens) (UniProt P62508); assay: ATG_ERRg_TRANS: Attagene TRANS-FACTORIAL HepG2 Assay for human Estrogen-Related Receptor gamma (ERRg) (AID 2282977); settings: HepG2 Attagene TRANS reporter, ERRg transactivation;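 further: hits increase reporter signal over DMSO so potencies reflect activators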
Summary of the method: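 HepG2 cells transiently transfected with multiplexed GAL4-UAS reporter units driven by chimeric NR-Gal4 proteins; 24 h exposure. Reporter mRNA quantified by RT-PCR, fluorescent labelling, HpaI digestion and capillary electrophoresis; gain of signal vs DMSO.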

[9] = ATG_M_32_TRANS: Attagene TRANS-FACTORIAL HepG2 Assay for M32 Transcription Factor (Internal Marker) (AID 2282984); settings: HepG2 Attagene TRANS M32 internal marker reporter
Summary of the method: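 Measures reporter mRNA induction in human HepG2 liver cells after 24 h chemical treatment. Transcripts from transiently transfected GAL4-UAS reporter units are amplified, fluorescently labelled and sized by capillary electrophoresis; gain of signal relative to DMSO.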

[10] = ATG_GAL4_TRANS: Attagene TRANS-FACTORIAL HepG2 Assay for GAL4 (Internal Marker) (AID 2282976); settings: HepG2 Attagene TRANS GAL4 internal marker reporter
Summary of the method: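 HepG2 cells transiently transfected with multiplexed GAL4-UAS reporter constructs were dosed for 24 h. Reporter mRNA was measured by RT-PCR, 6-FAM primer extension, HpaI digestion and capillary electrophoresis, and gain of signal was fitted relative to DMSO.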

Measured: AC50

Sequence of Bile acid receptor (Homo sapiens) (Q96RI1 whole entry, looked up, the tested form may be a part): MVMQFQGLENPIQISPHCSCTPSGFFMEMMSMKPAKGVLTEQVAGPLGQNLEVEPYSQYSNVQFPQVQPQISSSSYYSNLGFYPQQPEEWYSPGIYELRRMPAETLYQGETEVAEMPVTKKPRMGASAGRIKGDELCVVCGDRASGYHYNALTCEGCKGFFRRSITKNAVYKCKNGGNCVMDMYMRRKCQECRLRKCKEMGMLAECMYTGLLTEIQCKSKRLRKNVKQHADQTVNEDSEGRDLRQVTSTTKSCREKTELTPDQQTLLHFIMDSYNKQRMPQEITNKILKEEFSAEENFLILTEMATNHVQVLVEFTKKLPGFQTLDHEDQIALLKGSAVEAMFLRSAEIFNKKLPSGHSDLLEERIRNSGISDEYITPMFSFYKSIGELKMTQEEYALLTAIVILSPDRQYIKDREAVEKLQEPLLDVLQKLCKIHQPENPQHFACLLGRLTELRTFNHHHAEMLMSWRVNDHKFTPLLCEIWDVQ
Sequence of Hepatocyte nuclear factor 4-alpha (Homo sapiens) (P41235 whole entry, looked up, the tested form may be a part): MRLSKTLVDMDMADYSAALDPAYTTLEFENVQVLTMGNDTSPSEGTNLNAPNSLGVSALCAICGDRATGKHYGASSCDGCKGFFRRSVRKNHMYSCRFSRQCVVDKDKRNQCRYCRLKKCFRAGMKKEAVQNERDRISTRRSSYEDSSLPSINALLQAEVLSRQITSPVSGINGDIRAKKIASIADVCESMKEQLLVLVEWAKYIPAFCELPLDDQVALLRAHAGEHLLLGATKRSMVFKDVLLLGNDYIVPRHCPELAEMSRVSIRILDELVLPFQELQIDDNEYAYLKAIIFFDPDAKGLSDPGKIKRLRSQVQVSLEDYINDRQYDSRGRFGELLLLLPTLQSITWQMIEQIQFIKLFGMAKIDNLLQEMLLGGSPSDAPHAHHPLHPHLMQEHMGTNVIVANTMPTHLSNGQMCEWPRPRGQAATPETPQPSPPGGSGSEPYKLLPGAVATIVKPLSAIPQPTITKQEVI
Sequence of Nuclear receptor subfamily 4 group A member 2 (Homo sapiens) (P43354 whole entry, looked up, the tested form may be a part): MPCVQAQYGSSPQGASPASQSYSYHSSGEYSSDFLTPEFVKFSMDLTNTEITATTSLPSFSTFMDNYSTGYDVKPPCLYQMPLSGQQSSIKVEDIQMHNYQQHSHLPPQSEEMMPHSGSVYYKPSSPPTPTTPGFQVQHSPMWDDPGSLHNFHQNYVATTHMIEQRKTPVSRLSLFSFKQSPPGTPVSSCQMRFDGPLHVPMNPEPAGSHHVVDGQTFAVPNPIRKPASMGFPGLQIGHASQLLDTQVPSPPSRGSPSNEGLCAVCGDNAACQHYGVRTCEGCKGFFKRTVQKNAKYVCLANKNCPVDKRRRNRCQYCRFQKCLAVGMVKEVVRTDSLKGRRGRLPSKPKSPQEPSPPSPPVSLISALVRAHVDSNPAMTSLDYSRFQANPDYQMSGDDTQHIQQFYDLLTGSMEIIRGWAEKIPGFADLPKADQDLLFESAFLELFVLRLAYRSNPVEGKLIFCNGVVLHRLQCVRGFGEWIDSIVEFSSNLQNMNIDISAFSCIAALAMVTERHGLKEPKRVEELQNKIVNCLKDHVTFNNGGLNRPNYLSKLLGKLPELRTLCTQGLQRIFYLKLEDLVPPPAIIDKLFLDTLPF
Sequence of Oxysterols receptor LXR-beta (Homo sapiens) (P55055 whole entry, looked up, the tested form may be a part): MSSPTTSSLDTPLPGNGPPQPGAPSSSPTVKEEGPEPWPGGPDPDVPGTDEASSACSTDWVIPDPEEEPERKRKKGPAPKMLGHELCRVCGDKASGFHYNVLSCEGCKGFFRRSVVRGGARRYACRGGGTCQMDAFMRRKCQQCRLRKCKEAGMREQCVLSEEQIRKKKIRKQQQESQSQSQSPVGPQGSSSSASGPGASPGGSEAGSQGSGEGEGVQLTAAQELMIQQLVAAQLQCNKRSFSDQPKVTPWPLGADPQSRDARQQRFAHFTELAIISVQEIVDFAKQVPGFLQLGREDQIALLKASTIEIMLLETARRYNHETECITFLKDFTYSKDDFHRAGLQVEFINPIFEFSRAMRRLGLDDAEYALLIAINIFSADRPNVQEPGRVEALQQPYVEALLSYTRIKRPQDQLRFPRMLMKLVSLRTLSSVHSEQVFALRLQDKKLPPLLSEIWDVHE
Sequence of Oxysterols receptor LXR-alpha (Homo sapiens) (Q13133 whole entry, looked up, the tested form may be a part): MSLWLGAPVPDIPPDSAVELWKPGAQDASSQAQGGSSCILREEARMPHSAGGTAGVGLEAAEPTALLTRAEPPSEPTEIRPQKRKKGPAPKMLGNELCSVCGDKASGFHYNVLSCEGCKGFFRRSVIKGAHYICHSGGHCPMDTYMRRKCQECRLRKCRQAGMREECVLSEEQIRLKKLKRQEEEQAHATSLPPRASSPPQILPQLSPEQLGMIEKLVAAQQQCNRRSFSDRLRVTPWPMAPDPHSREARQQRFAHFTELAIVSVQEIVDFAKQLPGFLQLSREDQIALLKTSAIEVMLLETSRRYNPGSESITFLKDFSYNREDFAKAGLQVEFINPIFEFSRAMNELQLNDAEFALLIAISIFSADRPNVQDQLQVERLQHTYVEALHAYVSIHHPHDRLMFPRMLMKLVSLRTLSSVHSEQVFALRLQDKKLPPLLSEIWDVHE
Sequence of Glucocorticoid receptor (Homo sapiens) (P04150 whole entry, looked up, the tested form may be a part): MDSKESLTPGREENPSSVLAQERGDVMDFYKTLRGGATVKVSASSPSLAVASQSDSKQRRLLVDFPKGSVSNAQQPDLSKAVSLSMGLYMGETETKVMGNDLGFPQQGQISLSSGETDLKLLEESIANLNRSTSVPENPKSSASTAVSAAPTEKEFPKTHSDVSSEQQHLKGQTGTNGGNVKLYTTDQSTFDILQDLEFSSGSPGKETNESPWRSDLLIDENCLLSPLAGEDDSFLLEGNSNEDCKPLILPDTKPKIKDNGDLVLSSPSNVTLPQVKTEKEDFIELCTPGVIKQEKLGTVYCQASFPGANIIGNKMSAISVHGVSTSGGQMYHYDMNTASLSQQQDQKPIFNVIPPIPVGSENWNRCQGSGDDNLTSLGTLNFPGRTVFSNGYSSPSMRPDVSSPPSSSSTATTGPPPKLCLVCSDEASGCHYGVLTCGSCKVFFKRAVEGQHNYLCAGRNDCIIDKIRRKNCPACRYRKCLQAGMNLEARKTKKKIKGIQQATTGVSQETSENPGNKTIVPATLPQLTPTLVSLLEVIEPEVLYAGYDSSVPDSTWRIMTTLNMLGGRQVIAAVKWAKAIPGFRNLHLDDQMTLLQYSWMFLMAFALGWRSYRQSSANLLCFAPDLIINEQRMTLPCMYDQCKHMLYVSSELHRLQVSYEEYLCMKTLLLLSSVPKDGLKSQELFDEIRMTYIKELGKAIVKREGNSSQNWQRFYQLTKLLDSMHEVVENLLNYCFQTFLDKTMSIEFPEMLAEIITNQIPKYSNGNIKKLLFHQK
Sequence of Estrogen-related receptor gamma (Homo sapiens) (P62508 whole entry, looked up, the tested form may be a part): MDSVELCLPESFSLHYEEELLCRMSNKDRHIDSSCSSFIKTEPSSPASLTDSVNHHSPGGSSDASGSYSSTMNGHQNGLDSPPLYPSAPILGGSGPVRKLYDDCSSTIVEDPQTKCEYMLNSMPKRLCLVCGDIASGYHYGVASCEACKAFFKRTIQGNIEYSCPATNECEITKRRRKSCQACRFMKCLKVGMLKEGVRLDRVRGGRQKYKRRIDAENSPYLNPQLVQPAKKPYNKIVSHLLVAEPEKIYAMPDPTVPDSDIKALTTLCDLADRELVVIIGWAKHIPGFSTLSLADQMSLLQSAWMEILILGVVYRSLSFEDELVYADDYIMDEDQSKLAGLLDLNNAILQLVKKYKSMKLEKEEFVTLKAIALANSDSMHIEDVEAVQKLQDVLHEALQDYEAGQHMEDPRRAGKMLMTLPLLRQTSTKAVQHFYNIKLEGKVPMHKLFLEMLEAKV

CC1=C(C(=O)Nc2ccccc2)S(=O)(=O)CCO1
inactive: [1] | [2] | [3] | [4] | [5] | [6] | [7]

CCOP(=S)(OCC)SCn1nnc2ccccc2c1=O
active: [2] 26.5 µM | [7] 100 µM
inactive: [8] | [1] | [5] | [9]

CNC(=O)Oc1ccc(N(C)C)c(C)c1
inactive: [8] | [3] | [4] | [5] | [9]

Cc1ccc([N+](=O)[O-])cc1C
inactive: [10] | [2] | [5] | [6] | [9]

O=S1(=O)OCC2C(CO1)C1(Cl)C(Cl)=C(Cl)C2(Cl)C1(Cl)Cl (stereo not given)
inactive: [1] | [2] | [3] | [6] | [9]

CCCCOCCOP(=O)(OCCOCCCC)OCCOCCCC
inactive: [10] | [1] | [3] | [4] | [5] | [6] | [9] | [7]

O=S(=O)(c1ccc(O)cc1)c1ccc(O)cc1
inactive: [1] | [2] | [3] | [4] | [5] | [6] | [9]

CCOP(=S)(Oc1ccc([N+](=O)[O-])cc1)c1ccccc1 (stereo not given)
inactive: [8] | [6] | [7]

FC(F)(F)C(F)(C(F)(F)F)C(F)(F)C(F)(F)CC1CO1 (stereo not given)
inactive: [1] | [2] | [4] | [5] | [6] | [9]

Cn1[nH]nnc1=S
inactive: [10] | [2] | [4] | [6] | [9] | [7]

CCOC(=O)c1ccccc1N
inactive: [1] | [2] | [3] | [4] | [6] | [9]

O=C(O)C(F)(F)C(F)(F)C(=O)O
inactive: [8] | [2] | [3] | [4] | [5] | [6] | [7]

O=C(O)CF
inactive: [10] | [5] | [6] | [9] | [7]

O=[N+]([O-])c1cc(Cl)ccc1Cl
inactive: [1] | [2] | [3] | [6] | [9]

O=C(O)C(Cl)Cl
inactive: [10] | [1] | [3] | [6]

COP(N)(=S)OC
inactive: [10] | [1] | [9]

COC(N)=O
inactive: [10] | [1] | [3] | [5] | [6]

CCOP(=S)(NC(C)C)Oc1ccccc1C(=O)OC(C)C (stereo not given)
active: [7] 57.4 µM
inactive: [8] | [1] | [2] | [5] | [6]

c1ccc2c(c1)sc1ccccc12
inactive: [1] | [2] | [3] | [4] | [6] | [9]

CC(=O)c1ccc(-c2ccccc2)cc1
inactive: [1] | [2] | [3] | [4] | [6] | [9] | [7]

CCOP(=O)(O)C(N)=O
inactive: [10] | [2] | [4] | [6] | [9]

Cc1ccc2c(c1N)C(=O)c1ccccc1C2=O
inactive: [8] | [1] | [2] | [3] | [5] | [9] | [7]

Nc1ccc(Cl)cc1
inactive: [10] | [3] | [6] | [9] | [7]

CCCCC(CC)COC(=O)c1c(Br)c(Br)c(Br)c(Br)c1C(=O)OCC(CC)CCCC (stereo not given)
active: [1] 14.1 µM
inactive: [2] | [3] | [4] | [6]

OCC(F)(F)OC(F)(F)C(F)(F)OC(F)(F)C(F)(F)OC(F)(F)CO
inactive: [1] | [2] | [3] | [4] | [5] | [6] | [7]

CCC1(c2ccccc2)C(=O)N=C(O)NC1=O (stereo not given)
inactive: [10] | [4] | [5] | [6]

O=P1(N(CCCl)CCCl)NCCCO1 (stereo not given)
inactive: [10] | [1] | [4] | [6] | [9]

COP(=O)(CCC(=O)NCO)OC
inactive: [8] | [1] | [2] | [3] | [5] | [6] | [7]

C=CC(=O)OCC(CC)(COC(=O)C=C)COC(=O)C=C
inactive: [1] | [5] | [6] | [7]

[N-]=[N+]=[N-]
active: [4] 100 µM
inactive: [6] | [7]

CC(C)(C)c1ccc(O)cc1
inactive: [2] | [3] | [6] | [9]

O=P(OCC(Br)CBr)(OCC(Br)CBr)OCC(Br)CBr (stereo not given)
inactive: [6]

CCCN(CCC)c1c([N+](=O)[O-])cc(C(C)C)cc1[N+](=O)[O-]
inactive: [7]

CSC(C)(C)C=NO
inactive: [6] | [7]

O=C(O)C(F)(F)OC(F)(F)C(F)(F)OC(F)(F)C(=O)O
inactive: [1] | [2] | [6] | [9]

ClC(Cl)=C(c1ccc(Cl)cc1)c1ccccc1Cl
inactive: [1] | [2] | [4] | [6] | [7]

Clc1ccc(Oc2ccccc2)cc1
inactive: [1] | [2] | [4] | [6] | [9] | [7]

CCOS(=O)(=O)OCC
inactive: [4] | [6] | [9]

CCCCC(CC)COP(=O)(Oc1ccccc1)Oc1ccccc1 (stereo not given)
active: [7] 21.8 µM
inactive: [1] | [2] | [5] | [6] | [9]

ClC1=C(Cl)C2(Cl)C3C(Cl)C(Cl)CC3C1(Cl)C2(Cl)Cl (stereo not given)
active: [1] 100 µM | [2] 54.7 µM
inactive: [4] | [6] | [9]

CCCCN(CC)C(=O)SCCC
inactive: [1] | [4] | [5] | [9]

ClC(Cl)(Cl)c1ccccc1
inactive: [4] | [6] | [7]

c1nc[nH]n1
inactive: [4] | [6] | [9] | [7]

CCOP(=S)(OCC)SCSCC
inactive: [1] | [2] | [6] | [7]

N#C/C=C/c1ccccc1
inactive: [5] | [6] | [9] | [7]

CCOP(=S)(OCC)SCSc1ccc(Cl)cc1
inactive: [2] | [4] | [5] | [9] | [7]

Oc1ccc(I)cc1
inactive: [1] | [2] | [4] | [6] | [9] | [7]

CC(Cl)CN(C)C (stereo not given)
inactive: [1] | [3] | [6] | [9]

Nc1cc2c3c(c1)C(c1ccccc1)=N[C@@H](NC(=O)c1cccnc1)C(=O)N3CC2
inactive: [1] | [4] | [5] | [6] | [9] | [7]

Cc1cccc(N)c1
inactive: [4] | [5] | [6] | [9]

CCN(CC)c1ccccc1
inactive: [3] | [5] | [7]

O=[N+]([O-])c1ccccc1
inactive: [4] | [6]

Cc1cc(C)c(C(=O)P(=O)(c2ccccc2)c2ccccc2)c(C)c1
inactive: [1] | [2]
active: [6] 173 µM

COP(=O)(O)OC
inactive: [1] | [2] | [6] | [7]

CCOc1ccc(C(C)(C)COCc2cccc(Oc3ccccc3)c2)cc1
inactive: [1] | [2] | [9] | [7]

CCN(CC)C1CCCCC1
inactive: [1] | [5] | [6] | [9]

c1ccc(OP(Oc2ccccc2)Oc2ccccc2)cc1
inactive: [1] | [9]

CC(Cl)(Cl)C(=O)O
inactive: [1] | [6] | [9] | [7]

O=C(O)C1C(C(=O)O)C2(Cl)C(Cl)=C(Cl)C1(Cl)C2(Cl)Cl (stereo not given)
inactive: [1] | [3] | [4] | [5] | [6] | [9]

CCCCc1ccccc1
inactive: [2] | [3] | [7]

O=C(O)C=CC(F)(C(F)(F)F)C(F)(F)F
inactive: [1] | [4] | [5] | [6] | [9]

OCC1CO1 (stereo not given)
inactive: [3] | [4] | [5] | [6] | [9]

CC1(C)CN=C(NN=C(/C=C/c2ccc(C(F)(F)F)cc2)/C=C/c2ccc(C(F)(F)F)cc2)NC1
inactive: [1] | [2] | [7]

OCC(F)(F)OC(F)(F)C(F)(F)OC(F)(F)CO
inactive: [1] | [2] | [6] | [9] | [7]

Nc1ccc(Sc2ccc(N)cc2)cc1
inactive: [1] | [5] | [9] | [7]

c1cc2c3c(cccc3c1)CC2
inactive: [1] | [4] | [5] | [9]

CO/N=C(/C(=O)OC)c1ccccc1COc1ccccc1C
inactive: [1] | [2] | [6] | [9]
